Assay results published in PubChem BioAssay (EPA / NIEHS).
Inconclusive results are not listed. The source made the active and inactive calls. The calls were made as follows, unless noted: active = hit-call score of the fitted dose curve at least 0.9, where 1 is the maximum; inconclusive = response in the unintended direction; inactive = score below 0.9.

How the values were obtained:
[1] = biological target: Retinoic acid receptor RXR-alpha (Homo sapiens) (UniProt P19793); experiment: OT_NURR1_NURR1RXRa_0480: Odyssey Thera (OT) 8-hour HEK293T Protein Complementation Assay for Nurr1/retinoid X receptor (RXR) (AID 2283385)
Outline: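 HEK293T cells expressing Nurr1 and RXRα fused to reporter fragments were dosed with compound for 8 hours. Complex formation was read as fluorescence intensity and analysed as gain of signal against DMSO as baseline.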

[2] = biological target: Peroxisome proliferator-activated receptor gamma (Homo sapiens) (UniProt P37231); experiment: OT_PPARg_PPARgSRC1_0480: Odyssey Thera (OT) 8-hour Protein-Complementation Assay for Peroxisome Proliferator-activated Receptor Gamma / SRC-1 Co-activator (AID 2283387);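 also: nuclear to cytoplasmic split Venus YFP fluorescence ratio reporting PPARg SRC-1 interaction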
Outline: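 HEK293T transiently transfected with PPARg and SRC-1 fused to Venus YFP fragments, compounds 8 h at 37C. Fixed, Draq5-stained cells imaged; nuclear/cytoplasmic 488 nm fluorescence ratio over at least 350 cells per image; gain fitted versus DMSO.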

[3] = biological target: Peroxisome proliferator-activated receptor gamma (Homo sapiens) (UniProt P37231); experiment: OT_PPARg_PPARgSRC1_1440: Odyssey Thera (OT) 24-hour Protein-Complementation Assay for Peroxisome Proliferator-activated Receptor Gamma/ SRC-1 Co-activator (AID 2283388)
Outline: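 Transient HEK293T, YFP fragments 1-158/159-239 (mutant IFP1/IFP2) fused to PPARg/SRC-1; 24 h dosing; fix 4% formaldehyde, Draq5; Opera imaging 488/635 nm; N/C ratio, gain vs DMSO.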

[4] = biological target: Retinoic acid receptor RXR-alpha (Homo sapiens) (UniProt P19793); experiment: OT_NURR1_NURR1RXRa_1440: Odyssey Thera (OT) 24-hour HEK293T Protein Complementation Assay for Nurr1/retinoid X receptor (RXR) (AID 2283386)
Outline: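 HEK293T cells were dosed with compound and read 24 h later by fluorescence intensity in a protein-fragment complementation format, where Nurr1–RXRα interaction reconstitutes a split reporter. Activity was fitted as gain of signal relative to DMSO baseline.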

[5] = CEETOX_H295R_11DCORT: CeeTox H295R High-throughput Steroidogenesis Assay for 11-Deoxycortisol (11DCORT) (AID 2283432; active = hit-call score of the fitted dose curve at least 0.9, where 1 is the maximum; inactive = score below 0.9;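 as to AC50: 11-deoxycortisol secreted into the medium measured by LC-MS/MS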); conditions: actives raise or lower the signal
Outline: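 H295R cells prestimulated 48 h with 10 uM forskolin, then exposed 48 h to chemical in 0.1% DMSO. 11-Deoxycortisol in medium quantified by HPLC-MS/MS after MTBE extraction; bidirectional fit versus DMSO. MTT viability read in same wells.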

[6] = CEETOX_H295R_OHPREG: CeeTox H295R High-throughput Steroidogenesis Assay for OH-Pregnenolone (OHPREG) (AID 2283434; active = hit-call score of the fitted dose curve at least 0.9, where 1 is the maximum; inactive = score below 0.9); conditions: actives raise or lower the signal
Outline: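 Human adrenal H295R cells were prestimulated 48 h with 10 uM forskolin, then exposed 48 h to chemical in 0.1% DMSO. Medium 17alpha-hydroxypregnenolone was quantified by HPLC-MS/MS after MTBE extraction; bidirectional fitting versus DMSO baseline.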

[7] = CEETOX_H295R_OHPROG: CeeTox H295R High-throughput Steroidogenesis Assay for OH-Progesterone (OHPROG) (AID 2283435; active = hit-call score of the fitted dose curve at least 0.9, where 1 is the maximum; inactive = score below 0.9); conditions: actives raise or lower the signal
Outline: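 H295R human adrenal cells were prestimulated 48 h with 10 uM forskolin, then exposed 48 h to test chemical (0.1% DMSO final). 17alpha-hydroxyprogesterone in medium was measured by HPLC-MS/MS after MTBE extraction; bidirectional fitting vs DMSO.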

[8] = CEETOX_H295R_CORTIC: CeeTox H295R High-throughput Steroidogenesis Assay for Corticosterone (CORTIC) (AID 2283437; active = hit-call score of the fitted dose curve at least 0.9, where 1 is the maximum; inactive = score below 0.9;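 also: corticosterone secreted into medium quantified by mass spectrometry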); conditions: actives raise or lower the signal
Outline: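 H295R cells were prestimulated 48 h with 10 uM forskolin, then exposed 48 h to test chemical in 0.1% DMSO. Medium corticosterone was MTBE-extracted and quantified by HPLC-MS/MS; bidirectional fit versus DMSO baseline.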

[9] = CEETOX_H295R_CORTISOL: CeeTox H295R High-throughput Steroidogenesis Assay for Cortisol (AID 2283438; active = hit-call score of the fitted dose curve at least 0.9, where 1 is the maximum; inactive = score below 0.9;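 also: cortisol secreted into medium quantified by LC-MS/MS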); conditions: actives raise or lower the signal
Outline: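 H295R human adrenal cells were prestimulated 48 h with 10 uM forskolin, then exposed 48 h to test chemical (0.1% DMSO final). Medium cortisol was quantified by HPLC-MS/MS after MTBE extraction; bidirectional fitting relative to DMSO baseline.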

[10] = CEETOX_H295R_DOC: CeeTox H295R High-throughput Steroidogenesis Assay for DOC (AID 2283439; active = hit-call score of the fitted dose curve at least 0.9, where 1 is the maximum; inactive = score below 0.9); conditions: actives raise or lower the signal
Outline: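 H295R adrenal cells prestimulated 48 h with 10 uM forskolin, then exposed 48 h to test chemical (0.1% DMSO final). Medium 11-deoxycorticosterone extracted with MTBE, quantified by HPLC-MS/MS; bidirectional fit versus DMSO baseline; MTT viability in same wells.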

[11] = CEETOX_H295R_PROG: CeeTox H295R High-throughput Steroidogenesis Assay for Progesterone (PROG) (AID 2283442; active = hit-call score of the fitted dose curve at least 0.9, where 1 is the maximum; inactive = score below 0.9;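 as to AC50: human H295R adrenal cells primed with 10 µM forskolin before dosing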); conditions: actives raise or lower the signal
Outline: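 Adrenal H295R line, forskolin-stimulated (10 uM, 48 h) before dosing. 48 h exposure, 0.1% DMSO vehicle. Secreted progesterone by reverse-phase HPLC with ESI+ MS/MS quantification; DMSO-normalised bidirectional curve fit.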

[12] = CEETOX_H295R_ESTRADIOL: CeeTox H295R High-throughput Steroidogenesis Assay for Estradiol (AID 2283440; active = hit-call score of the fitted dose curve at least 0.9, where 1 is the maximum; inactive = score below 0.9;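 also: estradiol secreted into medium quantified by LC-MS/MS after dansyl derivatisation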); conditions: actives raise or lower the signal
Outline: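 Following OECD 456 with minor changes, H295R cells received 10 uM forskolin for 48 h and then test chemical for 48 h. Hormone output was read by HPLC-MS/MS, with cytotoxic concentrations diluted until MTT viability reached ≥70%.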

[13] = CEETOX_H295R_ESTRONE: CeeTox H295R High-throughput Steroidogenesis Assay for Estrone (AID 2283441; active = hit-call score of the fitted dose curve at least 0.9, where 1 is the maximum; inactive = score below 0.9;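 also: estrone secreted into medium measured by LC-MS/MS after dansyl derivatization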); conditions: actives raise or lower the signal
Outline: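 H295R cells; 48 h forskolin (10 uM) prestimulation; 48 h compound exposure, 0.1% DMSO final. Medium estrone: MTBE extraction, dansyl derivatization, HPLC-MS/MS. Bidirectional fit vs DMSO.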

[14] = CEETOX_H295R_ANDR: CeeTox H295R High-throughput Steroidogenesis Assay for Androstenedione (ANDR) (AID 2283436; active = hit-call score of the fitted dose curve at least 0.9, where 1 is the maximum; inactive = score below 0.9); conditions: actives raise or lower the signal
Outline: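 H295R human adrenal cells (passages ≤10) were exposed to test chemicals for 48 h; androstenedione in medium was MTBE-extracted and quantified by HPLC-MS/MS against a 7-point standard curve. Bidirectional fitting used DMSO as baseline.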

Measured: AC50

Peroxisome proliferator-activated receptor gamma (Homo sapiens), sequence (P37231 whole entry, looked up, the tested form may be a part): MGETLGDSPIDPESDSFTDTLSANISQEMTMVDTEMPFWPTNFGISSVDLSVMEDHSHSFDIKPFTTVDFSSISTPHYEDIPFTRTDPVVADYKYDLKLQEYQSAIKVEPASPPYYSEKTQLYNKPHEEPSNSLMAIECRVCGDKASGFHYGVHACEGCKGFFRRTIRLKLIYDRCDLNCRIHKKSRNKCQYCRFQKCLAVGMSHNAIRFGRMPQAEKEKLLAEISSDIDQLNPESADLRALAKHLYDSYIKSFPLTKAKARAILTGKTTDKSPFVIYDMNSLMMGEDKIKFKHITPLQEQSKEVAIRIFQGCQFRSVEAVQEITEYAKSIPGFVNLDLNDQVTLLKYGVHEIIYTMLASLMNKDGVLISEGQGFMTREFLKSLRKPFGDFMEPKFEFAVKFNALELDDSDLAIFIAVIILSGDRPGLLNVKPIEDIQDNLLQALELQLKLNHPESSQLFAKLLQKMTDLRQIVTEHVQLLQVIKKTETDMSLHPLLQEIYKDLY
Retinoic acid receptor RXR-alpha (Homo sapiens), sequence (P19793 whole entry, looked up, the tested form may be a part): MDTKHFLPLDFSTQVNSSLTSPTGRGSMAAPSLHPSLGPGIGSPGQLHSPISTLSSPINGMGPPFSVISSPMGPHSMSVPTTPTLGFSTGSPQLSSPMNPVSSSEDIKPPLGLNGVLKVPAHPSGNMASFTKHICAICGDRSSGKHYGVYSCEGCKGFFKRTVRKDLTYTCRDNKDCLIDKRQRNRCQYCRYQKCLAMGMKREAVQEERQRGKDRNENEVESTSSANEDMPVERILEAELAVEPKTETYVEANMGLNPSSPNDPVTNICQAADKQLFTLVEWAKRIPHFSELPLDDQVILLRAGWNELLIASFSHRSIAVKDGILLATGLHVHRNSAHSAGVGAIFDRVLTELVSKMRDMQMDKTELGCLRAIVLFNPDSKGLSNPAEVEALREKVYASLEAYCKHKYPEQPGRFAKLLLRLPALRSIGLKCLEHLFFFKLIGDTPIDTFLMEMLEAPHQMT

CCCCCCCC(=O)OCC(O)CO (stereo not drawn)
inactive: [1] | [2] | [3]

C#CC(C)(O)CC(C)C (stereo not drawn)
inactive: [1] | [4] | [2] | [3]

CC(C)CCCCCCCCCCCCCCC(=O)O
inactive: [2] | [3]

CCCCCCCC/C=C\CCCCCCCC(=O)OCC
inactive: [1] | [2] | [3]

COCCc1ccc(OCC(O)CNC(C)C)cc1 (stereo not drawn)
inactive: [6] | [8] | [9] | [10] | [11]
active: [5] 28600 nM | [7] 50000 nM

COc1ccc(CCN2CCC(Nc3nc4ccccc4n3Cc3ccc(F)cc3)CC2)cc1
active: [5] 1490 nM | [6] 698 nM | [7] 1410 nM | [8] 1480 nM | [9] 1560 nM | [10] 1520 nM | [11] 789 nM

CCOC(=O)C1OC1c1ccccc1 (stereo not drawn)
inactive: [1] | [4] | [2] | [3]

Nc1ccc2cc(S(=O)(=O)O)cc(O)c2c1N=Nc1ccccc1C(F)(F)F
inactive: [2] | [3]

CCc1cc(Cc2cc(CC)cc(C(C)(C)C)c2O)c(O)c(C(C)(C)C)c1
inactive: [2] | [3]

C[C@H]1O[C@@H](O[C@H]2[C@@H](O)C[C@H](O[C@H]3[C@@H](O)C[C@H](O[C@H]4CC[C@@]5(C)[C@H](CC[C@@H]6[C@@H]5C[C@@H](O)[C@]5(C)[C@@H](C7=CC(=O)OC7)CC[C@]65O)C4)O[C@@H]3C)O[C@@H]2C)C[C@H](O)[C@@H]1O
inactive: [2] | [3]

Clc1ccc(C(c2ccccc2Cl)C(Cl)Cl)cc1 (stereo not drawn)
inactive: [1] | [3]

O=C1OC[C@H](Cc2cccc(O)c2)[C@H]1Cc1cccc(O)c1
inactive: [1] | [2] | [3]

[O-]n1ccccc1=S.[O-]n1ccccc1=S.[Zn+2]
inactive: [2] | [3]

CC(C)(C)CC(C)(C)c1ccc(OCCOCC[N+](C)(C)Cc2ccccc2)cc1
not listed: [1] | [2] | [3] | [4] | [14]
inactive: all other assays above

CCCCCCCCCCCCCCN(CCO)CCO
inactive: [2] | [3]

CC1(C)C(=O)N(Cl)C(=O)N1Br
inactive: [2] | [3] | [5] | [7] | [8] | [9] | [10] | [11]

C[Si](C)(C)O[Si](C)(C)C
inactive: [2] | [3]

CCCC(=O)OC(C)(C)Cc1ccccc1
inactive: [2] | [3]

OCC#CCO
inactive: [4] | [2] | [3]

OC[C@H]1O[C@@H]2O[C@H]3[C@H](O)[C@@H](O)[C@@H](O[C@H]4[C@H](O)[C@@H](O)[C@@H](O[C@H]5[C@H](O)[C@@H](O)[C@@H](O[C@H]6[C@H](O)[C@@H](O)[C@@H](O[C@H]7[C@H](O)[C@@H](O)[C@@H](O[C@H]8[C@H](O)[C@@H](O)[C@@H](O[C@H]9[C@H](O)[C@@H](O)[C@@H](O[C@H]1[C@H](O)[C@H]2O)O[C@@H]9CO)O[C@@H]8CO)O[C@@H]7CO)O[C@@H]6CO)O[C@@H]5CO)O[C@@H]4CO)O[C@@H]3CO
inactive: [1] | [2] | [3]

C=Cc1ccc(C)cc1
inactive: [4] | [2] | [3]

BrCc1cccc(Oc2ccccc2)c1
active: [7] 36500 nM | [14] 38200 nM | [8] 32700 nM
not listed: [2] | [12] | [13]
inactive: all other assays above

CCOc1ccccc1O
inactive: [4] | [2] | [3]

CCC(=O)O[C@@H]1C[C@H]2CC[C@]1(C)C2(C)C
inactive: [4] | [2] | [3]

CC(C)Nc1nc(N)nc(Cl)n1
not listed: [12] | [13] | [14]
inactive: all other assays above
